For 24 compounds, outcome and AC50 results are on record in PubChem BioAssay (EPA / NIEHS).

Results filed as inconclusive are left out. Activity calls are given as the source filed them. How the source made its calls: active means hit-call score of the fitted dose curve at least 0.9, where 1 is the maximum; inconclusive means response in the unintended direction; inactive means score below 0.9.

Chain of human Vitamin D Receptor (VDR), VDR (gene 7421) (P11473 whole entry, looked up): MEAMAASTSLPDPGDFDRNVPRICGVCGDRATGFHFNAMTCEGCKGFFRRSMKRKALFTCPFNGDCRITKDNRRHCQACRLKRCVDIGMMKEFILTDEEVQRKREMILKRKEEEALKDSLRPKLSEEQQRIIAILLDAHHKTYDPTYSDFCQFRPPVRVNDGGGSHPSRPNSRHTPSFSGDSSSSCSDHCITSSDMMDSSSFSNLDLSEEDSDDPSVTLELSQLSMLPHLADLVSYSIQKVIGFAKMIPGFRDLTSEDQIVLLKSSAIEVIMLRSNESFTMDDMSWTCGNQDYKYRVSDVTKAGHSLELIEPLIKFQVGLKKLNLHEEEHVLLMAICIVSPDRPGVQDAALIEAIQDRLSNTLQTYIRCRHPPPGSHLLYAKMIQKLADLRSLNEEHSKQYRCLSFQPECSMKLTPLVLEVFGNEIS

This test addresses human Vitamin D Receptor (VDR), VDR (gene 7421) (UniProt P11473). Nature of the test: ATG_VDR_TRANS: Attagene TRANS-FACTORIAL HepG2 Assay for human Vitamin D Receptor (VDR) (AID 2283022). Put shortly: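 Multiplexed TRANS reporter in HepG2; 24 h treatment; reporter mRNA by RT-PCR plus capillary electrophoresis; upregulation scored relative to DMSO.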
Regarding `CCCCCCCCCCCSCC(=O)O`, the compound was called inactive. Same read-out and setting: in the case of `CC(C)c1ccc2cc(C(C)C)ccc2c1` it was “inactive”.

`CN(C)c1ccc(C(=N)c2ccc(N(C)C)cc2)cc1`: the AC50 (usually the concentration giving half of the maximal activity seen) was 156 µM (active).

As to `CC(CC=O)CCCC(C)(C)O` (centres undefined), the result was inactive. As for `CC(C)=CC1CC(C)CCO1` (centres undefined), the call was inactive. With `CCN(CC#N)c1cccc(C)c1`, the compound was called inactive.

As for `O=C(O)c1ccccc1Nc1cccc(C(F)(F)F)c1`, the outcome was inactive. The same measure, in the same setting: for `CC(=O)[C@@]1(O)CC[C@H]2[C@@H]3C[C@H](C)C4=CC(=O)C=C[C@]4(C)[C@@]3(F)[C@@H](O)C[C@@]21C` the value was “inactive”. With `OCCN(CCO)c1ccccc1`, the outcome was inactive.

In the case of `O=C(Nc1cccc(C(F)(F)F)c1)c1cc(Br)cc(Br)c1O`, the compound was classed as inactive. Same read-out and setting: in the case of `O=C1OC(=O)c2cc(Oc3ccc4c(c3)C(=O)OC4=O)ccc21` it was “inactive”; in that of `CC/C=C\C/C=C\C/C=C\CCCCCCCC(=O)O`, “inactive”. The same measure, in the same setting: for `NNC(=O)c1cccc(C(=O)NN)c1` the value was “inactive”. In the case of `CC=CCO`, the result was inactive. `CC(C)(C)c1ccc(N)cc1`: the outcome was inactive. The same measure, in the same setting: in the case of `CCCCCCCCO[C@@H]1O[C@H](CO)[C@@H](O)[C@H](O)[C@H]1O` it was “inactive”. Take `CC(=O)Oc1ccc(C(C)=O)cc1`: the outcome was inactive. As for `CCC(Cc1ccccc1)(C(=O)c1ccc(N2CCOCC2)cc1)N(C)C` (centres undefined), the compound was called inactive. Still for that read-out and setting: for `CC(=O)CC(N)=O` the value was “inactive”. The same measure, in the same setting: for `Cc1cc(C)c(C)cc1C` the value was “inactive”.

For `CCCCCCOc1cc(C)c(O)c(C)c1C`, the outcome was inactive. On the same count and under the same terms, in the case of `CC(C)=CCCC(C)C=O` (centres undefined) it was “inactive”; in that of `CC(C)(C)c1ccc(OC(=O)c2ccccc2O)cc1`, “inactive”. As for `Nc1ncn([C@@H]2O[C@H](CO)[C@@H](O)[C@H]2O)c(=O)n1`, the compound was called inactive.
